Screening data deposited in PubChem BioAssay by several laboratories.
phage Ecoli inh: E. coli growth loss with phage present. AID 651602. inhibition, % at 11.9 µM. growth absorbance. 0.26% of 360,000 active; in the data active = inhibition above about 11%
Tat transport: E. coli Tat transport inhibition | E. coli MC4100 TorA-mCherry Tat export, fluorescence | inhibition, % at 10 µM | 0.036% of 340,000 active | AID 488895;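 active = mean replicate inhibition at least 50% and at least half of replicates individually reaching 50%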;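 note: exported cargo escapes ClpAP degradation while cytoplasmic cargo is degraded and loses fluorescence; 0% = median of neutral control wells and 100% = median of NaSCN control wells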
E coli growth-1: counter-screen for AddAB inhibitors: E. coli growth inhibition | AID 449728 | E. coli V3065 growth, OD600 absorbance, 18 h | inhibition, % at 11.9 µM | 0.27% of 330,000 active;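 active = inhibition above the campaign's mean inhibition across all tested compounds plus 3 SD, cut at about 9.9% in these data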;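 note: uninfected addAB+ strain grown without phage in ampicillin broth; 0% = DMSO wells and 100% = ciprofloxacin 0.95 µg/ml wells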
E coli growth-2: blocks Escherichia coli growth; AID 1053175; OD600, 23 h; active compounds read low; OD600 absorbance (no concentration beside the values); 0.21% of 330,000 active;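 active = OD600 absorbance below the run mean of sample wells minus 3.6 SD, in any replicate, cut at about 0.56 in these data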
AddAB inh: less growth of phage-infected E. coli with AddAB. E. coli expressing H. pylori AddAB, absorbance growth. inhibition, % at 11.9 µM. 0.29% of 330,000 active; in the data active = inhibition above about 12%;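 note: 0% = vehicle wells of infected cells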
AddAB confirm: confirmation screen: growth loss of phage-infected E. coli expressing H. pylori AddAB. inhibition, % at 11.9 µM. shares compounds with AddAB inh. 64% of 880 active. E. coli V3065 expressing H. pylori AddAB, T4 phage, OD; T4 phage with gene 2 nonsense mutations;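 active = mean inhibition above a set limit taken from the earlier primary screen, cut at about 13% in these data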;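 note: higher means less bacterial growth since AddAB block lets phage replicate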
RecBCD counter: counter-screen: growth loss of RecBCD+ E. coli with mutant T4 phage. inhibition, % at 11.9 µM. 73% of 880 active. AID 488955. E. coli V66 + mutant T4 phage, OD growth. shares compounds with AddAB inh;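 active = mean inhibition above the mean of solvent-only control wells plus 3 SD, cut at about 4% in these data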;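 note: optical density read after an 18 h incubation at 37 °C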
Bact viability: counter-screen for AddAB inhibitors: inhibitors of bacterial viability | shares compounds with AddAB inh | absorbance (AddAB counterscreen) | inhibition, % at 11.9 µM | 35% of 880 active; in the data active = inhibition above about 25%
Active calls of the source: *; nt = not tested or not shown. In the library only some 0.5% were active in any assay of this set; here they are far more common.

SMILES	phage Ecoli inh	Tat transport	E coli growth-1	E coli growth-2	AddAB inh	AddAB confirm	RecBCD counter	Bact viability
Cc1ccc(/C=C2/Sc3ccccc3N(CC(=O)NCC3CCCO3)C2=O)cc1 (stereo not given)	nt	4	-1	0.68	2	nt	nt	nt
O=C(N/N=C/c1c(O)ccc2ccccc12)c1ccc(Br)o1	16*	-10	23*	nt	21*	15*	17*	11
COc1ccc(-n2c(Cc3cccn3C)nnc2SCC(=O)Nc2nc(C)cs2)cc1	3	27	9	0.73	15*	-1	-1	-2
Cc1ccc(C(=O)NNC(=S)NC(=O)c2ccco2)cc1	5	-11	9	0.47*	13*	7	10*	3
O=Nc1c2nc3ccccc3n(O)c-2c2ccccc12	6	4	20*	0.56	14*	32*	8.1*	17
O=C(Cn1cc(C(=O)c2ccco2)c2ccccc21)Nc1ccccc1F	10	-5	11*	0.66	13*	11	11*	11
Cc1ccc(S(=O)(=O)NN=Cc2ccc3nccnc3c2)cc1	nt	nt	nt	0.69	nt	nt	nt	nt
Cc1ccc(C)n1-c1nnc(N2CCC(C(=O)N3CCN(C)CC3)CC2)s1	3	-5	-3	0.75	4	nt	nt	nt
CC[C@]12C(=O)N(C)CC(C3C(=O)N(Cc4ccccc4)C(=O)C31)N2C(=O)c1ccc(Br)cc1 (stereo not given in full)	nt	nt	nt	0.71	nt	nt	nt	nt
CCn1cc(C(=O)NN)c(=O)c2cc(F)c(N3CCCCC3)cc21	-1	-7	nt	0.68	nt	nt	nt	nt
Cc1ccc2ccc(C(Nc3ccccc3)c3ccc(C(C)C)cc3)c(O)c2n1 (stereo not given)	9	nt	nt	nt	nt	nt	nt	nt
CC(=NNC(=S)NC1CCCCC1)c1cccc(C(F)(F)F)c1	nt	nt	nt	0.68	nt	nt	nt	nt
C(=Nn1c2ccccc2c2ccccc21)c1ccco1	nt	nt	nt	0.69	nt	nt	nt	nt
O=C(Nc1nnc(-c2cccs2)o1)c1cccc(F)c1	8	12	5	0.35*	16*	9	14*	7
CCOC(=O)c1csc(N)n1	3	-15	0	0.66	1	nt	nt	nt
O=C(Oc1c(Cl)cc(Cl)c2cccnc12)c1cccc([N+](=O)[O-])c1	nt	2	28*	0.071*	30*	62*	59*	58*
COc1ccccc1C(=O)Nc1ccc(S(=O)(=O)Nc2nccs2)cc1	1	3	-1	0.66	2	nt	nt	nt
COc1ccc(C(=O)ON=C(C)c2ccccc2)cc1	nt	nt	nt	0.67	nt	nt	nt	nt
O=Cc1c(-c2ccc(F)cc2)nc2ccccn12	1	1	97*	0.7	98*	0	1	-2
CCCCNC(=O)O[C@H]1C[C@@H]2CCN3C(=O)CCC[C@H]([C@H]1CC)[C@H]23	3	-10	2	nt	15*	-2	1	-4
OC(c1cccc(F)c1)c1ncc(-c2ccc3ccccc3c2)[nH]1 (stereo not given)	2	nt	nt	nt	nt	nt	nt	nt
CCn1cc(C(=O)O)c(=O)c2cnc(N3CCN(C(=S)NC(=O)c4ccccc4)CC3)nc21	-6	4	-1	0.41*	3	nt	nt	nt
CCCNC(=O)c1cccc(Cn2cc(Br)c([N+](=O)[O-])n2)c1	6	7	11*	0.68	15*	31*	3	32*
COc1cc2c(cc1OC)CN(C(=S)Nc1ccccc1Cl)CC2	2	8	-4	0.43*	0	nt	nt	nt
O=C(N/N=C/C=C/c1ccccc1)NC1CCCCC1	4	6	18*	nt	37*	1	0	-2
SMILES	phage Ecoli inh	Tat transport	E coli growth-1	E coli growth-2	AddAB inh	AddAB confirm	RecBCD counter	Bact viability
CC(=O)NC1=NC(=O)C(=CN2CCOCC2)S1	nt	nt	nt	0.73	nt	nt	nt	nt
COc1cc2c(cc1OC)-c1nnc(C)n1C(C)(C)C2	2	-1	-3	0.7	1	nt	nt	nt
CCOc1ccc(NC(=O)CCC(=O)N2CCSc3ccccc32)cc1	4	-1	-1	0.74	19*	-3	0	-3
C=CCCCCCCCCC(=O)N1CCN(c2cc3c(cc2F)c(=O)c(C(=O)O)cn3CC)CC1	3	8	35*	0.3*	41*	98*	4.0*	72*
O=C(NC(Cc1ccc2c(c1)OCO2)C(=O)NC(Cc1ccccc1)C(=O)O)c1ccccc1 (stereo not given)	1	-1	93*	0.69	97*	-3	1	-1
Nc1c(Cl)ncnc1N/N=C/c1cccnc1	3	6	0	nt	0	nt	nt	nt
O=C(Nc1ccccc1)C1=CC(c2csc3ccccc23)CC(OCc2ccc(CO)cc2)O1 (stereo not given)	nt	nt	nt	0.67	nt	nt	nt	nt
CC1=C(C(=O)OCC2CCCO2)C(c2coc3ccc(C)cc3c2=O)C2=C(CCCC2=O)N1 (stereo not given)	4	7	91*	0.67	99*	0	1	-1
CCCNC(=O)Cn1c(=O)oc2cc(S(=O)(=O)N3CCCC3)ccc21	-2	0	37*	0.76	55*	-2	-1	-4
CCN1CC2C3C(=O)N(C)C(=O)C3[C@](Cc3ccccc3)(C1=O)N2C(=O)c1ccc(F)cc1 (stereo not given in full)	nt	nt	nt	0.67	nt	nt	nt	nt
CCN1CCN(C(=O)C2CCN(c3nnc(-n4c(C)ccc4C)s3)CC2)CC1	1	8	2	0.73	131*	5	1	-1
CC(C)(C)OC(=O)CC1CC=CCC(CC(=O)N(CCO)Cc2ccccc2)C(=O)NCC(c2ccccc2)OC1=O (stereo not given)	nt	nt	nt	0.65	nt	nt	nt	nt
CN(C)C(CO)c1nnc(C(Cc2ccc(O)cc2)NC(=O)C2CCNCC2)o1 (stereo not given)	nt	nt	nt	0.63	nt	nt	nt	nt
COc1ccc(CNC(=S)NN=Cc2ccc(OC)c(OC)c2)cc1	nt	nt	nt	0.72	nt	nt	nt	nt
O=C(NN=Cc1ccc(OC(=O)c2ccc(Br)cc2)cc1)c1ccncc1	nt	nt	nt	0.64	nt	nt	nt	nt
C(=Nn1cnnc1)c1ccc2c(c1)OCO2	nt	nt	nt	0.71	nt	nt	nt	nt
O=C(NNC(=O)c1cc(Br)ccc1O)c1csc(N2CCOCC2)n1	nt	-3	33*	nt	37*	27*	27*	27*
C[C@H]1c2cccc(O)c2C(O)=C2C(=O)[C@]3(O)C(O)=C(C(N)=O)C(=O)[C@@H](N(C)C)C3[C@@H](O)C21 (stereo not given in full)	101*	146*	100*	nt	99*	99*	98*	100*
O=C(CCCN1C(=O)S/C(=C\c2ccccc2)C1=O)NNC(=O)c1ccccc1O	10	-5	5	nt	9	nt	nt	nt
Cc1ccc(-c2cc(C(F)(F)F)n3ncc(C(=O)O)c3n2)cc1	2	4	nt	0.76	nt	nt	nt	nt
COc1ccc(Cl)cc1C(=O)CSc1nc(N)cc(N)n1	3	3	97*	0.67	98*	-1	-1	-3
Cc1cc2c(c(=O)o1)C(c1ccc([N+](=O)[O-])o1)C(C#N)=C(N)O2 (stereo not given)	7	3	15*	0.63	19*	100*	8.3*	19
ON=Cc1cc(Br)ccc1OCc1ccc(F)cc1	nt	nt	nt	0.67	nt	nt	nt	nt
